# Experimental data published in ChEMBL document CHEMBL3988442, “University of Dundee, Small-Polar-MMV Screening Library” (2021).
# For some assays here: Entries with a potency or affinity are not part of this list.
# Tests used:
# Design in all cases: scale not given: direction of the effect not stated beside the values
# [1] = target: Protein translocase subunit SecA (Escherichia coli (strain K12)) (UniProt P10408); test: Assay to Identify E. coli SecA ATPase Inhibitors; type: functional; details: 30 µM
# Chain of Protein translocase subunit SecA (Escherichia coli (strain K12)) (P10408 whole entry): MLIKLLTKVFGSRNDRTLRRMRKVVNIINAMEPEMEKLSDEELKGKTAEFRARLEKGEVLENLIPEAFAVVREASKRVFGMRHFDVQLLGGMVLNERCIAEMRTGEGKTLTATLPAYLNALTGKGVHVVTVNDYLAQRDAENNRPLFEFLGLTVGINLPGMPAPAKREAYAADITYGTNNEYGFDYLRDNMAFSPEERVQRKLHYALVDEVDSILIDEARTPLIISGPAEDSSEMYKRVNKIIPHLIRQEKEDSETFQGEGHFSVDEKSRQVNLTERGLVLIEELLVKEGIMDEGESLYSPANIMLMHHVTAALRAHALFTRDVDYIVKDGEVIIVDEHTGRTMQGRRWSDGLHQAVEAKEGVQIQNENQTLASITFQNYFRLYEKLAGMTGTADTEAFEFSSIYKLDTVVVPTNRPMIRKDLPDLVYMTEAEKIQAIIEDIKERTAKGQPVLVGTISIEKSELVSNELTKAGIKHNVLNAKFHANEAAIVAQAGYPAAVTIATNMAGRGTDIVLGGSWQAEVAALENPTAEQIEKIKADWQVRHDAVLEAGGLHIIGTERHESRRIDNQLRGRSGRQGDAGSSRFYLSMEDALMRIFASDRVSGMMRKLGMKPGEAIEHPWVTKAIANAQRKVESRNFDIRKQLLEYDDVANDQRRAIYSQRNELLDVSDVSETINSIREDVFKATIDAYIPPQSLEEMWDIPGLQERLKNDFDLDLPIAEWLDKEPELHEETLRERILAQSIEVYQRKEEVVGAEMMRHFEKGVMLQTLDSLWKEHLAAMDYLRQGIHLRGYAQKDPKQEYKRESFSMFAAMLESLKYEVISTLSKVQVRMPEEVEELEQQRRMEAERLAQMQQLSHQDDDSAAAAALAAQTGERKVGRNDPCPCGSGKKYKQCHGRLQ
# [2] = target: T1, Ubiquitin-activating enzyme e1, putative (Leishmania donovani (strain BPK282A1)) (UniProt E9BSI1); test: Leishmania donovani Ubiquitin Activating Enzyme (LdE1); type: functional; details: 30 µM
# T1 sequence (whole entry): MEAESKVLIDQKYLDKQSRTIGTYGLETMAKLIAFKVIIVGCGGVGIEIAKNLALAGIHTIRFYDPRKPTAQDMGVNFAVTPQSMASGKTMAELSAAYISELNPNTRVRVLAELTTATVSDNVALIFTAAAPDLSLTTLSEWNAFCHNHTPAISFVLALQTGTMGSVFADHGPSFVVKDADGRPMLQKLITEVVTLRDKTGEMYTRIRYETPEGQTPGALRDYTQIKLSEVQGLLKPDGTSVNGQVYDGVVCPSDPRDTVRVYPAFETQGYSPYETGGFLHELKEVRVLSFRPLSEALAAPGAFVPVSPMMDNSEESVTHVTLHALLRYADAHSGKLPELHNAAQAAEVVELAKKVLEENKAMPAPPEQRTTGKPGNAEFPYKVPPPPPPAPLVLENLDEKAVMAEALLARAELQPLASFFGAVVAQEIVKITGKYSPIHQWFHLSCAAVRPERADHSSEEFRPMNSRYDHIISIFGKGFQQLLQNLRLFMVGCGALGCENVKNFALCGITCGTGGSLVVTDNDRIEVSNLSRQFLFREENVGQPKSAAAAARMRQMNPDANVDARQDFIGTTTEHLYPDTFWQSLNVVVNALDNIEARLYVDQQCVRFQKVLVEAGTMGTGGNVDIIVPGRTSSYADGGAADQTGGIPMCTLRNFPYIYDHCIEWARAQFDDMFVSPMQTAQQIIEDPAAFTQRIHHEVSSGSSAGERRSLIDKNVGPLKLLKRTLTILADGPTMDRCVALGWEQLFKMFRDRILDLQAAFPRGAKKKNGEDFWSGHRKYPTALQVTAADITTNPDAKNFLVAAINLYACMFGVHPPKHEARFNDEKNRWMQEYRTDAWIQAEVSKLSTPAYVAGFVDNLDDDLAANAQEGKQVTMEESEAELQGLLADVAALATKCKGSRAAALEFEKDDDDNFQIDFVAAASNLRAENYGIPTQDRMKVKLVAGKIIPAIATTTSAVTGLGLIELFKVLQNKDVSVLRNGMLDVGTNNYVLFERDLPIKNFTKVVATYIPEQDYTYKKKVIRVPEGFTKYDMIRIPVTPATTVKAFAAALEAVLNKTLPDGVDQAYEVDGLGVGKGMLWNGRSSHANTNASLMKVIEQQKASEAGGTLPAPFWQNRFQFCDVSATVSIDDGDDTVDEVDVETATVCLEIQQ
# [3] = target: Sialic acid-binding Ig-like lectin 9 (Homo sapiens) (UniProt Q9Y336); test: Hs-Siglec9 ALPHAscreen SOP 20170721; details: 10 µM
# Chain of Sialic acid-binding Ig-like lectin 9 (Homo sapiens) (Q9Y336 whole entry): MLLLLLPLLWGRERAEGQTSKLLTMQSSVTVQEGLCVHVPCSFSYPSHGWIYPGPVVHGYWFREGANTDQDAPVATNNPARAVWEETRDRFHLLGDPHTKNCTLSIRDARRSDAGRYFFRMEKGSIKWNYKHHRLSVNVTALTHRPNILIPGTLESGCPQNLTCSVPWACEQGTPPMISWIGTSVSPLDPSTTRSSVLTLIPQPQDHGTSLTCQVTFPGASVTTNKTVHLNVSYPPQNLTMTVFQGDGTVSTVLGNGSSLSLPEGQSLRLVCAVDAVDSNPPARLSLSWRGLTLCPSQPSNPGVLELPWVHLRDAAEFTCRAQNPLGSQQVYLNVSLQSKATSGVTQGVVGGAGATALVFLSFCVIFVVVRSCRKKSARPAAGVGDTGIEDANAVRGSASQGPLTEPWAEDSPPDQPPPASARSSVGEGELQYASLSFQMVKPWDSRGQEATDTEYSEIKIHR
# Trypanosoma cruzi = test: Trypanosoma cruzi phosphomannomutase and mannose-1-phosphate guanylyltransferase assay; type: functional; details: 10 µM
# [4] = target: T2, Arginase-2, mitochondrial (Homo sapiens) (UniProt P78540); test: in vitro enzyme assay to detect the production of urea directly proportional to the activity of Arginase II; type: functional; details: 33.3 µM; further: in the data most compounds retested in dose-response had high values
# T2 sequence (whole entry): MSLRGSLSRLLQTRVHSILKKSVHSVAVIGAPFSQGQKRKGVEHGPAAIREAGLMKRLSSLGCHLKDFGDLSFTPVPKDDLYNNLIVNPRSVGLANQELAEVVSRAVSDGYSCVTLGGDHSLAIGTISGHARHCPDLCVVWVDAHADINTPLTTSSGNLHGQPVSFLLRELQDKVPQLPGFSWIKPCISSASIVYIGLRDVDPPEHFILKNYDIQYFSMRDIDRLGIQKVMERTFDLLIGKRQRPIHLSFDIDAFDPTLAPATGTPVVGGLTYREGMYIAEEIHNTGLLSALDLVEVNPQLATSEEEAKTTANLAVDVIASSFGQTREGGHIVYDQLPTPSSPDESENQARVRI
# [5] = target: T3, Proteasome subunit beta (Trypanosoma cruzi) (UniProt O96673); test: Trypanosoma cruzi proteasome chymotrypsin-like activity (TcProtChymo) assay.; further: in the data most compounds retested in dose-response had high values; type: functional; details: 9.37 µM
# T3 sequence (whole entry): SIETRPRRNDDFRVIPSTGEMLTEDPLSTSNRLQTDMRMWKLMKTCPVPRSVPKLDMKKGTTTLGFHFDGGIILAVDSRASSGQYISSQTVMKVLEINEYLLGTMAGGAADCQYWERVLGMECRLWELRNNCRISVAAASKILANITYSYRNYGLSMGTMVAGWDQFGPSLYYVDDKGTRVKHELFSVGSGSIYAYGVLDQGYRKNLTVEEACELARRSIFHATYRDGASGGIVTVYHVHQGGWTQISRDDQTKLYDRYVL
# Homo sapiens = organism: Homo sapiens; test: To identify inhibition of the IFN signalling (Jak-Stat) pathway via expression of an eGFP reporter gene under the control of an IFN-stimulated response element (ISRE) containing MxA promoter.; type: functional; details: 30 µM
# [6] = target: T4, Tyrosyl-tRNA synthetase, putative (Trypanosoma cruzi (strain CL Brener)) (UniProt Q4DSP6); test: Trypanosoma cruzi tyrosyl tRNA synthetase (TcYRS) _High Tyrosine SOP; type: functional; details: 30 µM; further: in the data most compounds retested in dose-response had high values
# T4 sequence (whole entry): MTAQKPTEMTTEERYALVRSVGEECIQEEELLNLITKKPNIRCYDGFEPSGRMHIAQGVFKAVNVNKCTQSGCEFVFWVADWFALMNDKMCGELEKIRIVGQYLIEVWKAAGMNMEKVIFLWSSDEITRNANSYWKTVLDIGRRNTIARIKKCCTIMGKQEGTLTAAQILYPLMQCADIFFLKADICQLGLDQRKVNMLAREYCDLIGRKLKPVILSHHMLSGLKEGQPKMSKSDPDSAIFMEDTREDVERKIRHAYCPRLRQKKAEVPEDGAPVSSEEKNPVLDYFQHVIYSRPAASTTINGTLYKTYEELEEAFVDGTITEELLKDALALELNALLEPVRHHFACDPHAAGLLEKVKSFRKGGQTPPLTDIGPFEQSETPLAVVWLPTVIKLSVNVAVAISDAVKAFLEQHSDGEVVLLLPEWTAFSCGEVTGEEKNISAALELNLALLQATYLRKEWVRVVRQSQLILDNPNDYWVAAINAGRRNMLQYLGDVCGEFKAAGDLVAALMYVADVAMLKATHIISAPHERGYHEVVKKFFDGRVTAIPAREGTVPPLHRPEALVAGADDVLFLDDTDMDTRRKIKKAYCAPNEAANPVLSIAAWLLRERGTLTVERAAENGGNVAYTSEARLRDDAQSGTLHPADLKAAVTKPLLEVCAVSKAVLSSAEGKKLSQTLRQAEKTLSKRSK
# [7] = target: T4, Tyrosyl-tRNA synthetase, putative (Trypanosoma cruzi (strain CL Brener)); test: Trypanosoma cruzi tyrosyl tRNA synthetase (TcYRS) SOP; type: functional; details: 30 µM
# [8] = target: Chromo domain-containing protein 1 (Saccharomyces cerevisiae (strain ATCC 204508 / S288c) (Baker's yeast)) (UniProt P32657); test: ScCHD-1 Enzyme Inhibition Assay; type: functional; details: 30 µM; further: in the data most compounds retested in dose-response had high values
# Chain of Chromo domain-containing protein 1 (Saccharomyces cerevisiae (strain ATCC 204508 / S288c) (Baker's yeast)) (P32657 whole entry, the tested form may be a part): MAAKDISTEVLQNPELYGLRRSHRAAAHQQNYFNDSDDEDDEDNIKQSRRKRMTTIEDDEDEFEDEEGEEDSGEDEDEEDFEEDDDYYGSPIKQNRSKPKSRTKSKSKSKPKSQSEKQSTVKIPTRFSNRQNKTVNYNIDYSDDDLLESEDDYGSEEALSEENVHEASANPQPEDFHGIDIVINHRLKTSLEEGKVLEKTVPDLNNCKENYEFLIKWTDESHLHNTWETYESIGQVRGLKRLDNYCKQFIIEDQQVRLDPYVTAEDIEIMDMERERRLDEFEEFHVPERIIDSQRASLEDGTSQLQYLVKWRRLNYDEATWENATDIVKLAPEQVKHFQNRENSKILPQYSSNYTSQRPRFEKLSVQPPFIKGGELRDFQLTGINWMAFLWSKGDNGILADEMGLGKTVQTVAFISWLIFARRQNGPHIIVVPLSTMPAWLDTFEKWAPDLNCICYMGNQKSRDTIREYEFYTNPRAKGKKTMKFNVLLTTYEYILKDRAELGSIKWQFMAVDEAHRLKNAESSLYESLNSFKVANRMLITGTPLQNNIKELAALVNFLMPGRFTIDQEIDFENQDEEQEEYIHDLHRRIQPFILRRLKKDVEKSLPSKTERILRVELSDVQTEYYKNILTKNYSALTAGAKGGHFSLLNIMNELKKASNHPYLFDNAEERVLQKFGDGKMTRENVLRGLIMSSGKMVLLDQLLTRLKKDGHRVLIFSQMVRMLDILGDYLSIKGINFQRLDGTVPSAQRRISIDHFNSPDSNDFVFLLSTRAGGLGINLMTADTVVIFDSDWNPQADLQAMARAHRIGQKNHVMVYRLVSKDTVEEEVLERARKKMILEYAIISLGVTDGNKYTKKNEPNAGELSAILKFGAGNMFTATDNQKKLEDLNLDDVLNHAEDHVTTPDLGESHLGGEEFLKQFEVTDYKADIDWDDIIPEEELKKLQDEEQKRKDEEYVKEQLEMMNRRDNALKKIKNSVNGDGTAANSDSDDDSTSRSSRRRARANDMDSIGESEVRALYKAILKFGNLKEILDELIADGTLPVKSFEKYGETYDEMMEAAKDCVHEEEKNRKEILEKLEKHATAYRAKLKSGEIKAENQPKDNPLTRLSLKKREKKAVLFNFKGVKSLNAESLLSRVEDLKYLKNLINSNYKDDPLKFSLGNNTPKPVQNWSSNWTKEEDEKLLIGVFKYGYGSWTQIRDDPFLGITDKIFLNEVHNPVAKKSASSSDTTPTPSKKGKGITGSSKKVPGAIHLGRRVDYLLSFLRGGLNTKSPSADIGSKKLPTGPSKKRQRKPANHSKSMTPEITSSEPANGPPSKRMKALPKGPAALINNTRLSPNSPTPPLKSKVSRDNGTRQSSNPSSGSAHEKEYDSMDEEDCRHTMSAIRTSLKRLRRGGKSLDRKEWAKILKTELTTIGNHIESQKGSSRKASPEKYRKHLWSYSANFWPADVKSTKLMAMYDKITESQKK
SMILES,Percent Effect [1] [%],Percent Effect [2] [%],Percent Effect [3] [%],Percent Effect (Trypanosoma cruzi) [%],Percent Effect [4] [%],Percent Effect [5] [%],Percent Effect (Homo sapiens) [%],Percent Effect [6] [%],Percent Effect [7] [%],Percent Effect [8] [%]
O=C(NCc1nn(-c2ccccc2)c2c1CCC2)N1CCSCC1,-6.8,-2.56,-13.1,12.7,-1.64,7.25,15.5,2.39,13.2,-7.59
CCNC(=O)CCN1CCC(c2cc(N3CCOCC3)nc(C)n2)CC1,-3.37,5.41,12.8,5.92,16.4,6.51,17.2,2.66,9.76,98.8
Cc1ccc(C(O)CNCCn2cccn2)cc1C (stereo not given),-4.43,2.67,5.78,0.803,1.33,2.97,4.85,3.68,7.69,-8.09
COCCNC(=O)c1cc(S(=O)(=O)N2CCCCC2)cs1,-1.54,0,-4.58,-1.07,1.05,14.6,19.3,0.532,2.44,2.87
O=C(C1=CCCCC1)N1CCC2(CC1)COC(COc1ccccn1)C2 (stereo not given),-4.78,9.09,2.76,-0.292,-0.405,18.1,-0.0236,3.68,17.9,-3.36
CCn1nc(C)c(CCNC(=O)C2CCCN(C(=O)N(C)C)C2)c1C (stereo not given),-5.72,0,-0.0434,-2.04,1.05,14.6,8.52,3.72,4.88,-3.32
Cc1ncsc1CCC(=O)N1CCCC[C@H](N(C)C)C1,-5.77,13.5,14.4,9.02,52.8,13.7,16.9,7.98,21.9,-3.1
CC1COCCN1C(=O)c1cccc(OCc2cscn2)c1 (stereo not given),-2.94,10.3,-10.6,7.98,-4.1,9.3,-21.1,5.26,20.5,-2.42
OC(CNCCn1cccn1)c1ccc(F)c(F)c1 (stereo not given),1.48,16,-2.24,2.81,1.33,19.8,18.7,4.74,12.8,-8.38
CCn1nc2c(cc1=O)CN(CC(=O)Nc1nc(C)c(C)s1)CC2,-0.874,0,5.55,-9.7,1.84,13.3,14.5,4.9,9.41,-8.07
CC(=O)N(Cc1noc(C2CC2)n1)C1CCN(Cc2ccncc2)C1 (stereo not given),-3.41,5.13,-20.1,11.6,-4.51,4.86,4.66,1.44,10.8,-5.11
CC(C)n1[nH]c(=O)c2c1NC(=O)CC2c1cccc(OC(F)F)c1 (stereo not given),-3.01,2.7,-4.26,-8.63,-1.75,16.1,27.6,1.6,2.44,-5.54
Cc1cc(NCc2cc3n(n2)CCCN(C(=O)N(C)C)C3)ncn1,-14.3,2.7,3.53,-1.84,1.05,3.42,4.33,1.6,4.88,0.382
CC(C)NC(=O)C1CN(C(=O)Nc2ccccc2)CC12CCOCC2 (stereo not given),-8.24,3.9,-2.62,-3.02,1.22,22.9,14.5,6.84,2.56,-3.13
Cc1cc(C(=O)NCCn2nc3ccccn3c2=O)[nH]n1,0.567,12.8,-9.12,-3.1,0,16.8,8.57,1.44,18.1,-7.79
O=C(c1cccs1)N1CC[C@H](O)[C@@H]1Cc1ccccc1,-8.07,9.09,8.03,-0.563,0.457,0.601,23.5,0.966,7.5,-9.97
Clc1ccc(OCCCN2CCN(c3cnccn3)CC2)cc1,-2.88,-7.79,9.41,-0.933,-2.66,-2.63,3.86,11.8,23.5,-3.92
CS(=O)(=O)NCc1cc2n(n1)CCCN(Cc1cccc(C#N)c1)C2,-4.38,8.11,22.8,7.47,10.8,13,18.6,7.98,19.5,88
COCCN(C)C[C@@H]1CCC[C@@H]2CN(c3cc(OC)ncn3)C[C@@H]21,-6.04,3.9,-3.68,-1.27,-5.26,13.9,11.6,7.89,7.69,0.558
CC(C)c1nn(C)c(N2CCOCC2)c1CNCC(=O)N(C)C,-2.05,12.8,-8.89,1.22,3.69,10.5,-5.7,7.18,22.9,-5.02
COc1ccc(CN2CCC3(CC2)NC(=O)CC3c2ccncc2)cc1 (stereo not given),-7.89,-6.49,3.29,-2.43,-4.05,9.27,5.38,-0.526,2.56,-1.91
O=C(NCc1cc[nH]n1)NCC(c1ccc(F)cc1)N1CCOCC1 (stereo not given),-1.44,23.1,-10.9,4.79,2.87,7.93,8.57,4.31,20.5,-7.47
Cc1nc[nH]c1CN1CCN(C(=O)CCC(F)(F)F)[C@H]2CS(=O)(=O)C[C@H]21,-7.21,2.7,12,7.66,14.3,15.1,11.2,7.98,12.2,-1.8
